Sfp inh: qHTS Assay for Inhibitors of Bacillus subtilis Sfp phosphopantetheinyl transferase (PPTase) | 4'-phosphopantetheinyl transferase ffp (Bacillus subtilis), Q9F4F7 | Biochemical Sfp PPTase activity, qHTS | Potency, µM, actives largely listed as inhibitors | 3.5% of 310,000 active | AID 1490, 2009;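 also: the enzyme is Sfp with the accession as filed and its product quenches rhodamine fluorescence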
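Compounds were incubated with enzyme (final 15 nM) for 15 min at room temperature before substrate addition started the reaction. Fluorescence at 525 nm excitation, 598 nm emission was recorded immediately and after 30 minutes.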
G9a block: qHTS Assay for Inhibitors of Histone Lysine Methyltransferase G9a. G9a H3K9 monomethylation, AlphaScreen, 2 h. 8.8% of 350,000 active. Histone-lysine N-methyltransferase EHMT2 (Homo sapiens), Q96KQ7. Potency, µM (top dose mostly 102 µM), most hits filed as inhibitors; also: nearly all actives have a fitted effect of over 75% in size
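Readings reflect AlphaScreen signal from monomethyl-H3K9 antibody detection. HMT at 20 nM; substrate b-H3K9 500 nM; cofactor SAM 20 uM; 2 h RT reaction; compounds tested as titrations in qHTS with 15 min preincubation.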
ALDH1A1 inh: qHTS Assay for Inhibitors of Aldehyde Dehydrogenase 1 (ALDH1A1); Aldehyde dehydrogenase 1A1 (Homo sapiens), P00352; Purified ALDH1A1, NADH fluorescence, propionaldehyde substrate; Potency, µM (highest dose often 75.3 µM), usual class: inhibitors; 7.3% of 220,000 active; AID 1030, 2008; active = well fitted inhibition curve with a large enough effect, not every such curve was filed as active; inconclusive = small, poorly fitted or top-dose-only effect, or another doubt; inactive = no such curve, though single readings can be large or run the other way
Target sequence (P00352 whole entry, looked up): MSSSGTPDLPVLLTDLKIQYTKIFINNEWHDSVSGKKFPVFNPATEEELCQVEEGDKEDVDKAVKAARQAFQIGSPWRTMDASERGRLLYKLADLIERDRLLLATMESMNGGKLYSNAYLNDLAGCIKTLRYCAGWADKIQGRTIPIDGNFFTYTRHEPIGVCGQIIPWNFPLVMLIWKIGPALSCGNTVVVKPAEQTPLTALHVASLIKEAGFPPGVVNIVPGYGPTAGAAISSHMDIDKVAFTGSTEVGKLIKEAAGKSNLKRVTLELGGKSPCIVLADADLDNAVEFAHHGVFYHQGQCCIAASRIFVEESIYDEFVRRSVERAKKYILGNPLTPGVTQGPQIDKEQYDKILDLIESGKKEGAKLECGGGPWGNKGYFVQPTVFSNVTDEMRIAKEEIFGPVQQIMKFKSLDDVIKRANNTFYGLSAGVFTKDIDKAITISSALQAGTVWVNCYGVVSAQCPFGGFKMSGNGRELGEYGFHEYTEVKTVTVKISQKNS
JMJD2E inh: qHTS Assay for Inhibitors of Human Jumonji Domain Containing 2E (JMJD2E); JMJD2E catalytic domain, FDH-coupled NADH fluorescence (FDH is formaldehyde dehydrogenase); Potency, µM (highest dose often 57.1 µM), usual class: inhibitors; 1.6% of 230,000 active; AID 2147, 2009; active = well fitted inhibition curve with a large enough effect, not every such curve was filed as active; inconclusive = small, poorly fitted or top-dose-only effect, or another doubt; inactive = no such curve, though single readings can be large or run the other way; also: nearly all actives have a fitted effect of over 50% in size
Lamin A splicing: qHTS Assay for Modulators of Lamin A Splicing | Potency, µM (titrated, usually from 46.1 µM), usual class: inhibitors | HeLa LMNA splicing GFP/RFP minigene ratio, 48 h | 0.01% of 200,000 active; active = well fitted inhibition curve with a large enough effect in the signal ratio, with a control signal flat, not every such curve was filed as active; inconclusive = small, poorly fitted or top-dose-only effect, or effect the other way, or a change in a side signal; the % refers to the signal ratio
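Read-out is the ratio of GFP to DsRed2 object intensity, acquired by 488 nm laser-scanning cytometry on HeLa lamin A-EGFP minigene reporter cells. Compound incubation 48 hrs at 37 °C in Opti-MEM with 2% FBS; DMSO 0.5% final.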
miR-21 reporter: qHTS Assay for Modulators of miRNAs and/orActivators of miR-21; HeLa miR-21 FLuc reporter, luciferase, 48 h; Potency, µM (titrated, usually from 38.3 µM), most hits filed as activators; 340,000 tested, under 10 active; AID 2288, 2010;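 also: miR-21 action dims this reporter so a rising signal means less miR-21 action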
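HeLa cells stably expressing CMV-driven firefly luciferase with a downstream miR-21 binding sequence, endogenously expressing miR-21, were treated with titrations (up to about 40uM final) for 48 hours at 37 degree Celsius. Luciferase luminescence was read after lysis.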
Hits are given with their value; 0 = inactive; ? = inconclusive; - = no result shown; [ ] = another dose, or the depositor's remark. Rows were chosen to be rich in hits. Some 13% of all compounds tested hit in one or more screens of this group. Unless noted, calls follow the shape of the dose curve; as a rule, active = well fitted curve in the direction sought with a large enough effect; inconclusive = small, poorly fitted or top-dose-only effect, or another doubt; inactive = no such curve, though single readings can be large; an effect the other way counts as inactive or inconclusive.

SMILES	Sfp inh	G9a block	ALDH1A1 inh	JMJD2E inh	Lamin A splicing	miR-21 reporter
CCC(C)NCCOCCSc1ccc(Cl)cc1 (stereo not given)	0	8.9µM	0	0	0	0
COc1cccc(-n2cn[nH]c2=S)c1	0	13µM	?	0	?	0
COc1ccc(-c2cc(C(=O)NN)n(-c3ccccc3)n2)cc1	0	0	8.9µM	0	?	0
Cn1c(=O)c(Oc2ccc(Cl)cc2)c(O)c2ccccc21	0	79µM	?	?	0	0
COc1cc2[nH]c(=S)n(Cc3ccc(C)cc3)c(=O)c2cc1OC	56µM	0	0	0	-	0
CC(C)(C)OC(=O)N1CCC(c2c(C(=O)N3CCN(c4ccccn4)CC3)cnn2-c2cccc(F)c2)CC1	-	0	-	-	0	0
COC(=O)C1=C(C)NC(=O)NC1c1ccccc1Cl (stereo not given)	0	-	-	-	-	0
CC1=C(C(=O)Nc2ccccn2)C(c2ccc(Cl)cc2Cl)NC(=S)N1 (stereo not given)	0	?	2.5µM	0	-	0
CCOc1ccc(NC(=O)c2cccc(N3CCCS3(=O)=O)c2)cc1	-	0	-	-	-	0
CC(C)c1ccc(C2C(C(=O)c3ccco3)=C(O)C(=O)N2CCN2CCOCC2)cc1 (stereo not given)	0	50µM	-	-	-	0
Cn1c(CN(O)S(=O)(=O)c2ccc(Cl)cc2)nnc1C(F)(F)F	0	10µM	-	-	-	0
Cc1csc2nc(COc3ccccc3NC(=O)c3ccco3)cc(=O)n12	-	0	-	-	-	0
CCO/C=C1/C(=O)N(c2ccc(OC)cc2)C(=O)c2ccccc21	0	25µM	?	?	0[9.22 µM]	0
COc1cc(CNc2ccc(N3CCCCC3)cc2)ccc1OCC(=O)NC(C)(C)C	0	14µM	-	-	-	0
C[C@@H](C(=O)O)c1ccc(C(=O)c2ccccc2)s1	0	0[21.5 µM]	0	0	?	-
O=C(C1=C(O)C(=O)N(CCCN2CCOCC2)C1c1ccncc1)c1cc2ccccc2o1 (stereo not given)	0	?	14.1µM	0	0	0
COC(=O)[C@@]1(Cc2ccccc2)C=C[C@@H](C)N1C(=O)c1ccccc1	0	-	40µM	0	-	-
O=C(O)CN1C(=O)/C(=C\c2cc([N+](=O)[O-])ccc2OCc2ccccc2Cl)SC1=S	79µM	35µM	-	-	-	0
CCn1c(=O)[nH]c2ccccc21	0	-	0	0	-	-
Cc1ccc(NS(=O)(=O)c2csc(C(N)=O)c2)cc1C	0	0	-	-	-	0
COc1cccc(=O)c2c(C)n(-c3cc(C)cc(C)c3)c(C)c12	0	?	0	0	0	0
O=C(CNC(=O)C12CC3CC(CC(C3)C1)C2)N/N=C\c1ccco1	0	0	-	-	-	0
CC(C)CNCC(=O)N1c2ccccc2Sc2ccccc21	0	35µM	?	0	0	0
CN(C)c1ccc(N=Nc2ccccc2C(=O)OCC(=O)NC2CCCC2)cc1	0	11µM	0	0	0	0
COc1cc(OC)c(NC(=O)c2cc3c(=O)oc4ccc(C)cc4c3s2)cc1Cl	-	0	-	-	-	0
SMILES	Sfp inh	G9a block	ALDH1A1 inh	JMJD2E inh	Lamin A splicing	miR-21 reporter
CCn1nc(C)c(CNC(=O)CCc2nnc(-c3ccc(C(C)=O)s3)o2)c1C	0	0	32µM	0	0	0
Cc1ccccc1NC(=O)Cc1nc(CCl)cs1	0	?	11µM	0	0	0
COc1ccc(OC)c(NC(=O)CC2C(=O)NCCN2C(=O)c2ccccc2)c1 (stereo not given)	0	0	-	-	-	0
O=C(NNC(=O)c1ccc(F)c(S(=O)(=O)N2CCOCC2)c1)c1ccc(Br)cc1	-	0[12.7 µM]	-	-	-	-
O=C(N/N=C/c1ccc(O)cc1)c1cccc(N/N=C/c2ccc(O)cc2)c1	0	10µM	22µM	0	-	0
CC(C)Cn1c(=S)[nH]c2cc(Cl)ccc21	0	6.3µM	8.9µM	0	0	0
O=[N+]([O-])c1ccc(/C=N/n2c(-c3ccccc3)n[nH]c2=S)cc1	?	0.56µM	-	-	-	0
COc1cc2c(cc1OC)C1(O)C(=O)c3ccc(O)c(C(=O)O)c3OC1CO2 (stereo not given)	0	0[2.33 µM]	0	?	-	-
Cc1noc(NC(=O)c2ccccc2)c1C#N	0	?	10µM	0	0	0
COc1ccc(S(=O)(=O)Nc2cccc(-c3ccc(N4CCOCC4)nn3)c2)cc1F	-	0	-	-	?	0
COc1ccc(C(=O)Nc2ccc3oc(-c4ccc(OC)cc4)nc3c2)cc1	-	0	-	-	0	0
C/C(=N\Nc1cc(C(F)(F)F)ccc1Cl)c1ccccc1O	0	0	0	0	0	0
Cc1ccc(C)n1-c1nnc(N2CCC(C(=O)NCCCN3CCN(C)CC3)CC2)s1	0	-	-	-	-	0
COc1ccccc1/C=C1\SC(=S)N(C(C(=O)O)c2ccccc2)C1=O (stereo not given)	56.2µM	?	-	0	-	0
COc1ccc(-c2n[nH]c(=S)n2-c2cc(OC)ccc2OC)cc1	79µM	2.8µM	-	0	-	0
O=C1[C@H]2[C@H]3[C@H](O)[C@H](O)C/C(=N/OC[C@@H](O)COCc4ccco4)[C@H]3CC[C@@H]2C(=O)N1c1cccc(Oc2ccccc2)c1	0	-	0[13.5 µM]	-	-	-
COC(=O)c1ccc(C2C(C(=O)c3cc4ccccc4o3)=C(O)C(=O)N2CCCN(C)C)cc1 (stereo not given)	0	?	?	0	0	0
COc1cccc(/C=C2/C(=O)NN(c3ccccc3)C2=O)c1	?	40µM	-	-	-	0
CN(CC(=O)Nc1ccc(Cl)cc1)CC(=O)Nc1ccc(C(N)=O)cc1	0	0	32µM	0	0	0
Fc1ccc2nc3[nH]c4ccccc4c3nc2c1	0	0[12.7 µM]	0	0	?	0
CC(C)CN1C(=S)SC(C)(C)C1n1oc(=O)n(-c2ccc(Cl)cc2)c1=O (stereo not given)	0	0[12.7 µM]	?	0	0	0
CC(C(=O)O)n1c2ccccc2c2cnn(C)c(=O)c21 (stereo not given)	0	45µM	-	-	-	0

Screens as filed in PubChem BioAssay.
